Laboratory results from PubChem BioAssay (EPA / NIEHS).
Calls of active or inactive are those of the source. Rule for the calls: active = hit-call score of the fitted dose curve at least 0.9, where 1 is the maximum; inactive = score below 0.9.

Legend:
[1] = ATG_M_32_CIS: Attagene CIS-FACTORIAL HepG2 Assay for M32 Transcription Factor (Internal Marker) (AID 2282949); conditions: HepG2 Attagene cis-factorial M32 reporter, mRNA; actives raise or lower the signal;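 note: background control marker of the multiplexed CIS panel rather than a real target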
In short: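 Using DMSO as baseline, bidirectional curve fits were applied to reporter mRNA signals. These came from transiently transfected HepG2 cells exposed for 24 h, with RNA analysed by RT-PCR, FAM primer extension, HpaI digestion and CE.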

[2] = ATG_M_06_CIS: Attagene CIS-FACTORIAL HepG2 Assay for M06 Transcription Factor (Internal Marker) (AID 2282950); conditions: HepG2 Attagene CIS-FACTORIAL M06 internal marker reporter; actives raise or lower the signal
In short: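 Fluorescence-labelled RT-PCR products from cis-promoter reporter units, cut with HpaI and resolved by capillary electrophoresis, give the signal. Cells are human HepG2, dosed for 24 h. Serves as background control, fitted relative to DMSO.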

[3] = target: Hypoxia-inducible factor 1-alpha (Homo sapiens) (UniProt Q16665); experiment: ATG_HIF1a_CIS: Attagene CIS-FACTORIAL HepG2 Assay for human Hypoxia Inducible Factor 1 (HIF1A) (AID 2282951); conditions: HepG2 Attagene cis-factorial HIF1a reporter transcription; actives raise or lower the signal
In short: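 Measures endogenous transcription-factor activity through cis-regulated reporter mRNA in HepG2. Cells dosed 24 h; transcripts quantified by RT-PCR with 6-FAM-labelled products separated by capillary electrophoresis; DMSO serves as negative control.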

[4] = target: Hepatocyte nuclear factor 6 (Homo sapiens) (UniProt Q9UBC0); experiment: ATG_HNF6_CIS: Attagene CIS-FACTORIAL HepG2 Assay for human Hepatocyte Nuclear Factor 6 (HNF6) (AID 2282952); conditions: HepG2 Attagene cis-factorial HNF6 reporter transcription; actives raise or lower the signal
In short: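 Endogenous transcription factor activity in human HepG2 liver cells was captured through cis-regulated reporter constructs. After 24 h treatment, reporter mRNA was measured by RT-PCR with capillary electrophoresis, and activity was fitted in both directions relative to DMSO.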

[5] = target: Heat shock factor protein 1 (Homo sapiens) (UniProt Q00613); experiment: ATG_HSE_CIS: Attagene CIS-FACTORIAL HepG2 Assay for human Heat Shock Transcription Factor 1 (HSE) (AID 2282953); conditions: HepG2 HSE cis-reporter, Attagene RNA transcription; actives raise or lower the signal
In short: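 After a 24 h incubation with test chemical, transfected HepG2 cells were harvested for RNA; reporter transcripts were measured by RT-PCR and capillary electrophoresis. Values reflect gain or loss of signal relative to DMSO.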

[6] = ATG_MRE_CIS: Attagene CIS-FACTORIAL HepG2 Assay for human Metal Responsive Element (MRE) (AID 2282954); conditions: HepG2 MRE cis-reporter transcription, Attagene multiplex; actives raise or lower the signal
In short: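 Multiplexed cis-reporter assay in human HepG2 liver cells, 24 h incubation with test chemical. Reporter transcripts measured by RT-PCR and capillary electrophoresis; values from bidirectional curve fitting versus DMSO.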

[7] = ATG_PBREM_CIS: Attagene CIS-FACTORIAL HepG2 Assay for human Phenobarbital-responsive Enhancer Module (PBREM) (AID 2282955); conditions: HepG2 PBREM cis-reporter, Attagene multiplexed transcription; actives raise or lower the signal
In short: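 Fluorescence of labelled reporter cDNA fragments, resolved by capillary electrophoresis, gives mRNA induction in transfected HepG2 cells treated for 24 h; DMSO serves as negative control and baseline.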

[8] = target: Paired box protein Pax-6 (Homo sapiens) (UniProt P26367); experiment: ATG_Pax6_CIS: Attagene CIS-FACTORIAL HepG2 Assay for human Paired Box 6 (PAX6) (AID 2282956); conditions: HepG2 CIS-FACTORIAL PAX6 reporter transcription, RNA readout; actives raise or lower the signal
In short: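 DMSO-referenced bidirectional fits of reporter mRNA fluorescence; HepG2 with transient cis-promoter MRTUs, 24 h post-dose, RT-PCR plus capillary electrophoresis detection.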

[9] = ATG_PXRE_CIS: Attagene CIS-FACTORIAL HepG2 Assay for human Pregnane X Receptor Element (PXRE) (AID 2282957); conditions: HepG2 Attagene CIS-FACTORIAL PXRE reporter, mRNA; actives raise or lower the signal
In short: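 Endogenous transcription factor activity in HepG2 was gauged through induction of reporter mRNA driven by a cis-regulating promoter element, sampled 24 h post-treatment. Activity was fitted in both directions against DMSO negative control.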

[10] = ATG_RORE_CIS: Attagene CIS-FACTORIAL HepG2 Assay for human RAR-related Orphan Receptor Element (RORE) (AID 2282959); conditions: HepG2 Attagene cis-factorial RORE reporter, mRNA; actives raise or lower the signal
In short: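 Cells were HepG2 carrying transfected cis-regulated reporter constructs, dosed for 24 hours. Total RNA was reverse-transcribed and reporter cDNA amplified, fluorescently labeled and sized by capillary electrophoresis. Activity was fitted bidirectionally relative to DMSO.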

[11] = target: Transcription factor Sp1 (Homo sapiens) (UniProt P08047); experiment: ATG_Sp1_CIS: Attagene CIS-FACTORIAL HepG2 Assay for human Specificity Protein 1 (Sp1) (AID 2282961); conditions: HepG2 Sp1 cis-reporter transcription, actives raise or lower the signal
In short: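 Endogenous Sp1 activity was gauged in human liver HepG2 cells bearing transfected reporter units under a cis-regulating promoter. After 24 h dosing, reporter mRNA was quantified by RT-PCR with capillary electrophoresis, and activity fitted bidirectionally versus DMSO.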

[12] = ATG_SREBP_CIS: Attagene CIS-FACTORIAL HepG2 Assay for human Sterol Regulatory Element Binding (SREBP) (AID 2282962); conditions: HepG2 Attagene cis-factorial SREBP reporter, mRNA; actives raise or lower the signal
In short: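 In this cis-format assay, HepG2 liver cells express reporters controlled by promoter elements responsive to native transcription factors. Exposure lasts 24 h; reporter mRNA fluorescence from capillary electrophoresis gives the signal, fitted bidirectionally against DMSO.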

[13] = target: Signal transducer and activator of transcription 3 (Homo sapiens) (UniProt P40763); experiment: ATG_STAT3_CIS: Attagene CIS-FACTORIAL HepG2 Assay for human Signal Transducer and Activator of Transcription 3 (STAT3) (AID 2282963); conditions: HepG2, Attagene cis-factorial STAT3 reporter transcription; actives raise or lower the signal
In short: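 Cis-factorial format: endogenous transcription factors in HepG2 drive transfected reporter units. After 24 h treatment, reporter RNA was reverse-transcribed, amplified, FAM-labelled and HpaI-digested before CE analysis; activity scored in both directions against DMSO.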

[14] = ATG_TA_CIS: Attagene CIS-FACTORIAL HepG2 Assay for human TA Basal Promoter (AID 2282964); conditions: HepG2 Attagene CIS-factorial TA basal promoter reporter; actives raise or lower the signal
In short: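 Multiplexed mRNA reporter assay, HepG2, 24 h. Reporter cDNA amplified, 6-FAM primer-extended, HpaI-cut, CE-sized; DMSO = negative control and baseline.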

[15] = ATG_TCF_b_cat_CIS: Attagene CIS-FACTORIAL HepG2 Assay for human T-Cell-Factor with beta-catenin (TCF/b-cat) (AID 2282965); conditions: HepG2 TCF/beta-catenin cis-reporter transcription, actives raise or lower the signal
In short: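 Endogenous TCF/LEF activity read as reporter transcript level via RT-PCR and capillary electrophoresis fluorescence in transfected HepG2, 24 h exposure; gain or loss of signal fitted against DMSO controls.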

[16] = ATG_TAL_CIS: Attagene CIS-FACTORIAL HepG2 Assay for human TAL Basal Promoter (AID 2282966); conditions: HepG2 Attagene cis-factorial TAL promoter reporter; actives raise or lower the signal;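 note: background control endpoint measuring basal TAL promoter reporter mRNA not a specific factor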
In short: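 Endogenous transcription-factor activity is sensed in HepG2 cells through transfected cis-promoter reporter constructs. After 24 h dosing, reporter transcripts are quantified by RT-PCR and capillary electrophoresis. Gain or loss of signal is fitted relative to DMSO.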

[17] = ATG_TGFb_CIS: Attagene CIS-FACTORIAL HepG2 Assay for human Transforming Growth Factor (TGF) (AID 2282967); conditions: HepG2 Attagene CIS TGFb reporter, mRNA transcription; actives raise or lower the signal
In short: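 Transcript-level reporter readout: HepG2 transfectants, 24 h exposure, RNA to cDNA, reporter-specific PCR, fluorescent primer extension, capillary sizing against ROX standards. Gain- or loss-of-signal relative to DMSO.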

[18] = ATG_VDRE_CIS: Attagene CIS-FACTORIAL HepG2 Assay for human Vitamin D Receptor Element (VDRE) (AID 2282968); conditions: HepG2 VDRE cis-reporter transcription, actives raise or lower the signal
In short: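 Measures endogenous factor activity through cis-element-driven reporter transcripts in transiently transfected HepG2. Cells are treated 24 h; reporter mRNA is quantified by RT-PCR and capillary electrophoresis; fitting is bidirectional.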

[19] = ATG_PPRE_CIS: Attagene CIS-FACTORIAL HepG2 Assay for human Peroxisome Proliferator-activated Response Element (PPRE) (AID 2282958); conditions: HepG2 PPRE cis-element reporter, Attagene transcription factor profiling; actives raise or lower the signal
In short: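 Cells are first transfected transiently with the multiplexed reporter library, then dosed for 24 h. Total RNA is reverse-transcribed, amplified, fluorescently end-labeled and HpaI-cut before capillary electrophoresis; activity is fitted bidirectionally against DMSO controls.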

[20] = ATG_Sox_CIS: Attagene CIS-FACTORIAL HepG2 Assay for human SRY-box transcription factor (SOX) (AID 2282960); conditions: HepG2 Attagene cis-factorial SOX reporter, mRNA; actives raise or lower the signal
In short: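 Transient MRTU transfection of HepG2; 24 h compound incubation; TriZol RNA, oligo(dT) RT, PCR, 6-FAM primer extension, HpaI cut, CE. Bidirectional fit, DMSO = baseline.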

Measured: AC50

Sequence of Transcription factor Sp1 (Homo sapiens) (P08047 whole entry, looked up): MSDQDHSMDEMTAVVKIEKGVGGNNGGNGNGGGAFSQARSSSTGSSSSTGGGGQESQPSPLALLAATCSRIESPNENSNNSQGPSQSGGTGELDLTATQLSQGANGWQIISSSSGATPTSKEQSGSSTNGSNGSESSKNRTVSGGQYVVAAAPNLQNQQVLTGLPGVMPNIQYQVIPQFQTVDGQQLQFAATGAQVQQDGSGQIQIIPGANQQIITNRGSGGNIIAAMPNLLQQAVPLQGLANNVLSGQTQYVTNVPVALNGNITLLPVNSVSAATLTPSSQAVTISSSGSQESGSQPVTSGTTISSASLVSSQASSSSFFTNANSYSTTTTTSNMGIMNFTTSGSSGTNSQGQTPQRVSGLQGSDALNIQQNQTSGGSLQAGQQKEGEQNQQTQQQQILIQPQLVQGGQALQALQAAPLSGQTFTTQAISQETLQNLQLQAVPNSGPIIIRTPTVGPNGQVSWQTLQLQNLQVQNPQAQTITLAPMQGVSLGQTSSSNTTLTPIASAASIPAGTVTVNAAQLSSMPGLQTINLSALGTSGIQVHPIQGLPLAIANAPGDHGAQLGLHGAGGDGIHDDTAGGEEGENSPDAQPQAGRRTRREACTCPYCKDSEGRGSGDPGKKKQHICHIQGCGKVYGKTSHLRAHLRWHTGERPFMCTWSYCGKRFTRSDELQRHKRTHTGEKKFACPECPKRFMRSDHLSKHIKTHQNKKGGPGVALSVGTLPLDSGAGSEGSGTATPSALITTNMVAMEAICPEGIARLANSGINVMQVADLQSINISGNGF
Sequence of Signal transducer and activator of transcription 3 (Homo sapiens) (P40763 whole entry, looked up): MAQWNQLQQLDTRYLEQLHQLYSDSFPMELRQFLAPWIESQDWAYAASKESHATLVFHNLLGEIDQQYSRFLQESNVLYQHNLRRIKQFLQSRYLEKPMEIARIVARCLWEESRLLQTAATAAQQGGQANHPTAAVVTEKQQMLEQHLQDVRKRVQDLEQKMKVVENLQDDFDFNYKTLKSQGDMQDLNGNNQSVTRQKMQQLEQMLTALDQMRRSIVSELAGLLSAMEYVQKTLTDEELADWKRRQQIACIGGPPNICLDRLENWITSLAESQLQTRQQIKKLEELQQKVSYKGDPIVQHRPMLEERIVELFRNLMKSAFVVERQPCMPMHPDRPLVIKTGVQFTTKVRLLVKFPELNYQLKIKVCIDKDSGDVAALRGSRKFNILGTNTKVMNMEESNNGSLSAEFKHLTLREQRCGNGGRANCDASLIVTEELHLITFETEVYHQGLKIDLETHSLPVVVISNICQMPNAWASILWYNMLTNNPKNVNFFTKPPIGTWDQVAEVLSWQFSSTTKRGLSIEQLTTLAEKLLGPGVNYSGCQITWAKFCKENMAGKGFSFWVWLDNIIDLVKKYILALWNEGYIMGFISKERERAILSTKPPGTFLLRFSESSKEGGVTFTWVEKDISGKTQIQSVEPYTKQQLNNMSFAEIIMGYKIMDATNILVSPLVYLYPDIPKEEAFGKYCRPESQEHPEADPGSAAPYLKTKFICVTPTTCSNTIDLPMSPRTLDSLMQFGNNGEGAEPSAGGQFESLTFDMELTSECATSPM
Sequence of Hepatocyte nuclear factor 6 (Homo sapiens) (Q9UBC0 whole entry, looked up): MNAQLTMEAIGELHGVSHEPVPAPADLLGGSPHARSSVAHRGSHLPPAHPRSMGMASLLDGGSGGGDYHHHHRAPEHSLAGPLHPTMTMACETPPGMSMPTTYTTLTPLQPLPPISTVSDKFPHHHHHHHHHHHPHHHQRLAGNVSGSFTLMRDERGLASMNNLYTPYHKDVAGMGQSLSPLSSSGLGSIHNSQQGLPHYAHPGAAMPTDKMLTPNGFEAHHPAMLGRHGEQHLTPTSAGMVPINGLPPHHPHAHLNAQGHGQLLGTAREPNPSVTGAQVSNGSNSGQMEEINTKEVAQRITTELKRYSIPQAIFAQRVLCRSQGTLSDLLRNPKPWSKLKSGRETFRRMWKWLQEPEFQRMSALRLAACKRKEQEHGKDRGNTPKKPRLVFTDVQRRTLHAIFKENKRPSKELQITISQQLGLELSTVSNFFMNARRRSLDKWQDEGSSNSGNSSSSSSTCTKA
Sequence of Paired box protein Pax-6 (Homo sapiens) (P26367 whole entry, looked up): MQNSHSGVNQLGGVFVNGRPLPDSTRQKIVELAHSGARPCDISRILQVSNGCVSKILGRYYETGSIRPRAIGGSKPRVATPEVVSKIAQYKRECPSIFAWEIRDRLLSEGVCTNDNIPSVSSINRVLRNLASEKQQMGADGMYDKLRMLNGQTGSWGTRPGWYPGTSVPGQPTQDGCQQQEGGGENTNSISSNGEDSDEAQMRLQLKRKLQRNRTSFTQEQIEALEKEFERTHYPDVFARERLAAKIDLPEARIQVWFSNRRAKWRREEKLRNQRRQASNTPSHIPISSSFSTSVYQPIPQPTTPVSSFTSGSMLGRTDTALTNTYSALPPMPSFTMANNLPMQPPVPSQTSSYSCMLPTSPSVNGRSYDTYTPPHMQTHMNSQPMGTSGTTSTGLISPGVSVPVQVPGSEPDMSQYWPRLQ
Sequence of Hypoxia-inducible factor 1-alpha (Homo sapiens) (Q16665 whole entry, looked up): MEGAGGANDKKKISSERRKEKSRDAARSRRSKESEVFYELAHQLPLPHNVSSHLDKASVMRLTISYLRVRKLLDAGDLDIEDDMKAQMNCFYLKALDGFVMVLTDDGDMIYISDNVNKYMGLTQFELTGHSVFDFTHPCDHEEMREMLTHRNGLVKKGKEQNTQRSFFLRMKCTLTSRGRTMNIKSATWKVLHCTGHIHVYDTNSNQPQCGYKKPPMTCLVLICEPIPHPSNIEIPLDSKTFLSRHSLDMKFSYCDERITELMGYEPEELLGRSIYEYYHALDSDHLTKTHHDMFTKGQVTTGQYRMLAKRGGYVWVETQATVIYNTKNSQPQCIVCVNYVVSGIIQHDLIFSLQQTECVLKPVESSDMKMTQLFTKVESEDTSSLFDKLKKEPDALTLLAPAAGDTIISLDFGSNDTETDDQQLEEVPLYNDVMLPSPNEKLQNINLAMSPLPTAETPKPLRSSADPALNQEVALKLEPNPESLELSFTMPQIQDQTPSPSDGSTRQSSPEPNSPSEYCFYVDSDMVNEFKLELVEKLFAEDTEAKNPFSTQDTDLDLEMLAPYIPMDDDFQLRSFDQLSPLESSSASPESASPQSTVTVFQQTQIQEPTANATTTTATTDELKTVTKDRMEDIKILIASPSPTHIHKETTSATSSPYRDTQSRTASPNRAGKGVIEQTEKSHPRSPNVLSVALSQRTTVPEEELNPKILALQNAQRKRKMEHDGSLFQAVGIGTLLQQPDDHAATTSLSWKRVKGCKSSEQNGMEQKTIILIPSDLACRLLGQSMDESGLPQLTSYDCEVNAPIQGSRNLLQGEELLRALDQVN
Sequence of Heat shock factor protein 1 (Homo sapiens) (Q00613 whole entry, looked up): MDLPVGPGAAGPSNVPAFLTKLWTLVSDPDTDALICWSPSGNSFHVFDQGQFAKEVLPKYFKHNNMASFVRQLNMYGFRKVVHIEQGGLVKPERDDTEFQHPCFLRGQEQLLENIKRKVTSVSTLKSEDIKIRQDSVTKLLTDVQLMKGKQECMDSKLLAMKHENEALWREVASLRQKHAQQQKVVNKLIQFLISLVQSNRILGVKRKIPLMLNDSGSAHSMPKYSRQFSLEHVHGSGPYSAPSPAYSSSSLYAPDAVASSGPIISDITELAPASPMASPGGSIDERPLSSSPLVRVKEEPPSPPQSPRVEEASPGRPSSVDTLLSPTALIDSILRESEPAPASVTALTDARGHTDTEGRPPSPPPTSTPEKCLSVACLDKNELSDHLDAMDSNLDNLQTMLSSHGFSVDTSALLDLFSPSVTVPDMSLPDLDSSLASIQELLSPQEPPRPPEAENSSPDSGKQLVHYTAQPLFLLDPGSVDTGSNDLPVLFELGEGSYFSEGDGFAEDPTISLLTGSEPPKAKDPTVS

CCOCCOCC
not listed: [19] | [20]
inactive: all other assays above

CCCCCCCC(OC)OC
not listed: [9] | [12]
inactive: all other assays above

COC1=CC(=O)C[C@@H](C)[C@]12Oc1c(Cl)c(OC)cc(OC)c1C2=O
active: [3] 26.6 µM | [15] 20.4 µM
not listed: [8] | [20]
inactive: all other assays above

COc1cc([N+](=O)[O-])ccc1N
not listed: [9]
inactive: all other assays above

C=Cc1ccc(O)c(OC)c1
active: [18] 44.7 µM
not listed: [9] | [19]
inactive: all other assays above

O=C1OC(=O)c2cc(-c3ccc4c(c3)C(=O)OC4=O)ccc21
not listed: [8] | [12]
inactive: all other assays above

FCOC(C(F)(F)F)C(F)(F)F
not listed: [8] | [17] | [20]
inactive: all other assays above
